# Assay results taken from PubChem BioAssay (NCATS).
# Where “and” joins values, the source holds several entries; their conditions need not be identical. Equal entries are not always repeated. Records with an inconclusive call do not appear. Calls of active or inactive are those of the source. Unless noted, the call rests on the fitted dose curve; in most records, active means well fitted curve in the direction sought with a large enough effect; inconclusive means small, poorly fitted or top-dose-only effect, or another doubt; inactive means no such curve, though single readings can be large; an effect the other way counts as inactive or inconclusive. Where a SMILES comes first, the peptide text is derived from it. [ ]: non-standard residue; d: D form. pGlu = O=C1CC[C@@H](C(=O)O)N1; Thz = O=C(O)[C@@H]1CSCN1
# How the values were obtained:
# [1] = Primary qHTS for inhibitors of nuclear receptor binding SET domain protein 2 (NSD2) in an isogenic RCH-ACV NSD2 p.E1099K mutant (9B) (AID 1645876); further: nearly all actives have a fitted effect of over 70% in size; further: potency means the concentration at half of the fitted maximal effect
# [2] = Primary qHTS for inhibitors of nuclear receptor binding SET domain protein 2 (NSD2) in an RCH-ACV wild type WT cells (2C) (AID 1645877); further: nearly all actives have a fitted effect of over 70% in size; further: potency means the concentration at half of the fitted maximal effect
# [3] = target: Catechol O-methyltransferase (Homo sapiens) (UniProt P21964); assay: Confirmatory Screen for Target Class Profiling of Small Molecule Inhibitors of Methyltransferases (AID 1745852; calls by dose curve; further: potency means the concentration at half of the fitted maximal effect; on activity change, negative = inhibition: on the % scale 0 is the no-effect control and ±100 the full control effect); conditions: MTase-Glo luminescence, SAH detection, recombinant enzyme; measured here: COMT max response; stronger effect = lower value
# Chain of Catechol O-methyltransferase (Homo sapiens) (P21964 whole entry, looked up): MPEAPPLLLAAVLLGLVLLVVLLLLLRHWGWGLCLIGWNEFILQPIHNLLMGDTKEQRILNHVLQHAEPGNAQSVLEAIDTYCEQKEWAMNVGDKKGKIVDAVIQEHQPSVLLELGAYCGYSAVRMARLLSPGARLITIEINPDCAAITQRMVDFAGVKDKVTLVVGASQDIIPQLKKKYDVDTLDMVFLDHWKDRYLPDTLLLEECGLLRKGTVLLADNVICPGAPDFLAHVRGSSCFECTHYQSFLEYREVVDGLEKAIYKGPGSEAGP
# [4] = target: Guanidinoacetate N-methyltransferase (Homo sapiens) (UniProt Q14353); assay: as above; conditions: MTase-Glo luminescence, SAH detection, recombinant enzyme; activity change, negative = inhibition: at 57.3 µM (top of the series)
# [5] = target: Nicotinamide N-methyltransferase (Homo sapiens) (UniProt P40261); assay: as above; conditions: MTase-Glo luminescence, SAH detection, recombinant enzyme; measured here: NNMT max response; stronger effect = lower value
# Chain of Nicotinamide N-methyltransferase (Homo sapiens) (P40261 whole entry, looked up): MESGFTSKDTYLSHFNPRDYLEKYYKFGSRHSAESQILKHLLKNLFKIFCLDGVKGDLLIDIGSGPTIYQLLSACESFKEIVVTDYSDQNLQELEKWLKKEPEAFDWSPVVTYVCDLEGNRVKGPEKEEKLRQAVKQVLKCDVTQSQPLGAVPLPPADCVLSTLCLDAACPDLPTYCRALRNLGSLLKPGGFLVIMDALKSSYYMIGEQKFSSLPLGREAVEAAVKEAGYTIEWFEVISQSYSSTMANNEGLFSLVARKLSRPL
# [6] = target: Phenylethanolamine N-methyltransferase (Homo sapiens) (UniProt P11086); assay: as above; conditions: MTase-Glo luminescence, SAH detection, recombinant enzyme; measured here: PNMT max response; stronger effect = lower value
# Chain of Phenylethanolamine N-methyltransferase (Homo sapiens) (P11086 whole entry, looked up): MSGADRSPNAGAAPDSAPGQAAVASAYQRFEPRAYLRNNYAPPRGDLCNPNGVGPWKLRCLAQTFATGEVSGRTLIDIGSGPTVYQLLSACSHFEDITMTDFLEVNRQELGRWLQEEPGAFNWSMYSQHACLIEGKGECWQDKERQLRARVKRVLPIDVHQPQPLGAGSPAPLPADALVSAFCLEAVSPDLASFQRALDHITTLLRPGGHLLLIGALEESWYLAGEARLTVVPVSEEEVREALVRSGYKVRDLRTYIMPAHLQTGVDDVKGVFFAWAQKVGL
# [7] = target: Rap guanine nucleotide exchange factor 3 (Homo sapiens) (UniProt O95398); assay: Confirmatory qHTS for antagonist of cAMP-regulated guanine nucleotide exchange factor 3 (EPAC1) (AID 1645880); further: nearly all actives have a fitted effect of over 55% in size; further: potency means the concentration at half of the fitted maximal effect
# Chain of Rap guanine nucleotide exchange factor 3 (Homo sapiens) (O95398 whole entry, looked up): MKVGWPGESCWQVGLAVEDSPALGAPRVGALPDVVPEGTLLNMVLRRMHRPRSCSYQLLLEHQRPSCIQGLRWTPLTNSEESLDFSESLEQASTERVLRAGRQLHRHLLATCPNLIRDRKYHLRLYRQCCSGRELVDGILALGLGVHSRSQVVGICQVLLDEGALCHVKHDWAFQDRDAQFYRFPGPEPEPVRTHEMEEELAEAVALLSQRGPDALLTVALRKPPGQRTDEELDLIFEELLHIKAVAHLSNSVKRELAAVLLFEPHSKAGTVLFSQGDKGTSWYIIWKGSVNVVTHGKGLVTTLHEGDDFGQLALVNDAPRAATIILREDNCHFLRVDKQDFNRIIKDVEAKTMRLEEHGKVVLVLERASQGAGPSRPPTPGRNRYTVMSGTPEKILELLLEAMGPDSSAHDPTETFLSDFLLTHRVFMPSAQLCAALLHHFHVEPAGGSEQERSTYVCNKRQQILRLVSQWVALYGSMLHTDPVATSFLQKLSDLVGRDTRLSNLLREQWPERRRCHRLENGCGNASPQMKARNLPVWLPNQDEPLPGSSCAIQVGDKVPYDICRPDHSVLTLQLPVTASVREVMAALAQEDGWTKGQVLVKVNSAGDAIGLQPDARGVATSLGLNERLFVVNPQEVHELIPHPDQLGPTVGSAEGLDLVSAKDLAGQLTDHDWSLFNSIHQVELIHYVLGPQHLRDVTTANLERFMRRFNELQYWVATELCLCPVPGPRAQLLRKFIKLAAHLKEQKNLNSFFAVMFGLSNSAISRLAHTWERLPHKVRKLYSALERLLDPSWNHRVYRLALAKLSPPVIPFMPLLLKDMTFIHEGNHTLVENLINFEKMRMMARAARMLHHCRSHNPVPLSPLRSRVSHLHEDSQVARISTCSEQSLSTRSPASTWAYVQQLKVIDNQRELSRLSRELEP
# How it was run: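 Nucleotide exchange uses 100 nM EPAC1, 250 nM RAP1B-BODIPY-GDP and 50 uM GDP, with compounds in a concentration-titration series. After 5 min at room temperature, fluorescence (480 nm ex/540 nm em) is read every 5 min for 30 min. Data are normalized to control ATA and DMSO.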
# [8] = target: Rap guanine nucleotide exchange factor 3 (Homo sapiens) (UniProt O95398); assay: Confirmatory qHTS for agonist of cAMP-regulated guanine nucleotide exchange factor 3 (EPAC1) (AID 1645881); further: nearly all actives have a fitted effect of over 75% in size; further: potency means the concentration at half of the fitted maximal effect
# [9] = target: Rap guanine nucleotide exchange factor 4 (Homo sapiens) (UniProt Q8WZA2); assay: Confirmatory qHTS for agonist of cAMP-regulated guanine nucleotide exchange factor 4 (EPAC2) (AID 1645884);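 further: nucleotide exchange releases bodipy-GDP from Rap1 and this lowers its fluorescence; nearly all actives have a fitted effect of over 65% in size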; further: potency means the concentration at half of the fitted maximal effect
# Chain of Rap guanine nucleotide exchange factor 4 (Homo sapiens) (Q8WZA2 whole entry, looked up): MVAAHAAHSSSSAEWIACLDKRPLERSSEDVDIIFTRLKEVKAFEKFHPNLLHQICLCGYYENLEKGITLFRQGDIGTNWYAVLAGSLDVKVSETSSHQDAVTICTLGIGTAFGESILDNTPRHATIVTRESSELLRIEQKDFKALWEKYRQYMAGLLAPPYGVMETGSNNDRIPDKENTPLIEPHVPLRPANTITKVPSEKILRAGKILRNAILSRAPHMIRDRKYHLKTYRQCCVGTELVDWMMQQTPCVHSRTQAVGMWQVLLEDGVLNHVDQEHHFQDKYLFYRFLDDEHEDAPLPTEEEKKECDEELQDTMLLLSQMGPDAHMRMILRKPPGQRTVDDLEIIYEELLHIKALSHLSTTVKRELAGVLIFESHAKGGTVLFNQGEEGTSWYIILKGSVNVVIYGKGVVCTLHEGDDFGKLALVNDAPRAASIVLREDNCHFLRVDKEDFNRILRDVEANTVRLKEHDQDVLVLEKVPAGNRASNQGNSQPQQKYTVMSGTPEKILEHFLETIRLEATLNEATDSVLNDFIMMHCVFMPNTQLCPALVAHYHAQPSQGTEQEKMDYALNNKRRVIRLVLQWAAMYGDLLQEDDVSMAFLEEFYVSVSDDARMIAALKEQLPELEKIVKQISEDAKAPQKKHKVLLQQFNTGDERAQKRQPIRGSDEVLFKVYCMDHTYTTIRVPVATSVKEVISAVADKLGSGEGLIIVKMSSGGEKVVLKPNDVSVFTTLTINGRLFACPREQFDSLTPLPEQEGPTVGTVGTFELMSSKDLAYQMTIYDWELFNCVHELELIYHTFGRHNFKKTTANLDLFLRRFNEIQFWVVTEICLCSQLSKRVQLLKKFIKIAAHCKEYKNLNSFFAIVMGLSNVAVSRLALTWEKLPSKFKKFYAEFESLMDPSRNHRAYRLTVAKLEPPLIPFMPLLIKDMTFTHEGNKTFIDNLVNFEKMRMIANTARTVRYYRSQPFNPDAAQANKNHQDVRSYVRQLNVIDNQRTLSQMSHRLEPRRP
# [10] = target: Rap guanine nucleotide exchange factor 4 (Homo sapiens) (UniProt Q8WZA2); assay: Confirmatory qHTS for antagonist of cAMP-regulated guanine nucleotide exchange factor 4 (EPAC2) (AID 1645885); further: nearly all actives have a fitted effect of over 25% in size; further: potency means the concentration at half of the fitted maximal effect; on activity change, negative = inhibition: on the % scale 0 is the no-effect control and ±100 the full control effect
# [11] = NCATS anti-infectives library activity on HEK293 viability as a counter-qHTS vs the C. elegans viability qHTS (AID 1745854); further: on the % scale 0 is the no-effect control and ±100 the full control effect
# How it was run: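 HEK293 cells, 1500 per well, exposed 24 hr at 37C in 5% CO2 to compounds in a 1:5 titration, up to 41.7 uM final. Viability read as CellTiter-Glo luminescence after 10 min at room temperature.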
# [12] = NCATS anti-infectives library activity on the primary C. elegans qHTS viability assay (AID 1745855; calls by dose curve; further: potency means the concentration at half of the fitted maximal effect); conditions: C. elegans worm area imaging, day 7
# How it was run: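 Viability is taken from GFP fluorescence of PE254-GFP-FLuc C. elegans imaged by laser cytometry over 7 days. Ten L1 worms per well grow at 21 °C on TOP10 E. coli capsules with titrated compound; levamisole marks toxicity.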
compound,measurement,setting,value
C[C@H](O)[C@H](O)[C@H]1CNc2nc(N)[nH]c(=O)c2N1,Potency,[1],inactive
same,Potency,[2],inactive
COc1cc(NC(C)CCCN)c2ncccc2c1 (centres undefined),Potency,[1],6.68 µM (active)
same,Potency,[2],5.31 µM (active)
C=CCc1cccc(/C=N/NC(=O)CN2CCN(Cc3ccccc3)CC2)c1O,Potency,[1],7.42 µM (active)
same,Potency,[2],7.42 µM (active)
O=C(c1cc(O)c(O)c([N+](=O)[O-])c1)c1ccccc1F,activity,[3],-103%
same,"activity change, negative = inhibition",[4],-5.06%
same,activity,[5],-15.6%
same,activity,[6],-23.2%
CC[C@H]1OC(=O)[C@H](C)[C@@H](O[C@H]2C[C@@](C)(OC)[C@@H](O)[C@H](C)O2)[C@H](C)[C@@H](O[C@@H]2O[C@H](C)C[C@H](N(C)C)[C@H]2O)[C@](C)(O)C[C@@H](C)C(=O)[C@H](C)[C@@H](O)[C@]1(C)O,Potency,[1],inactive
same,Potency,[2],inactive
N#C/C(=C\c1ccc(O)c(O)c1)C(=O)NCc1ccccc1,Potency,[1],9.2 µM (active) and 13.2 µM (active)
same,Potency,[2],9.2 µM (active) and 11.8 µM (active)
CC(=O)O[C@H]1C[C@@]2(C)[C@@H](C[C@@H](O)[C@H]3[C@@]4(C)CC[C@@H](O)[C@@H](C)[C@@H]4CC[C@@]32C)/C1=C(\CCC=C(C)C)C(=O)O,Potency,[1],inactive
same,Potency,[2],inactive
CC1(C)[C@@H](O)CC[C@]2(C)[C@H]3C(=O)C=C4[C@@H]5C[C@@](C)(C(=O)O)CC[C@]5(C)CC[C@@]4(C)[C@]3(C)CC[C@@H]12,Potency,[1],inactive
same,Potency,[2],inactive
same,Potency,[7],inactive
same,Potency,[8],inactive
same,Potency,[9],inactive
same,Potency,[10],3.93 µM (active) and 2.48 µM (active)
O=C(O)CC1CC(c2ccccc2)=NO1 (centres undefined),Potency,[1],inactive
same,Potency,[2],inactive
COC(=O)C1=C(C)NC(C)=C(C(=O)OCC(C)C)C1c1ccccc1[N+](=O)[O-] (centres undefined),Potency,[2],26.6 µM (active)
O=C1CC[C@@H](C(=O)N2CSC[C@H]2C(=O)O)N1 ([pGlu]-[Thz]-OH),Potency,[1],inactive
same,Potency,[2],inactive
Cc1onc(-c2c(F)cccc2Cl)c1C(=O)N[C@@H]1C(=O)N2[C@@H]1SC(C)(C)[C@@H]2C(=O)O,Potency,[1],inactive
same,Potency,[2],inactive
COc1cc(OC)c(/C=C2/C(=O)Nc3ccccc32)c(OC)c1,activity,[3],-23%
same,Potency,[4],27.3 µM (active)
same,activity,[5],-28.2%
same,activity,[6],-34.5%
N#C/C(=C\c1ccc(O)c(O)c1)C(=O)NCCCc1ccccc1,Potency,[1],14.6 µM (active)
same,Potency,[2],16.4 µM (active)
same,Potency,[7],15.7 µM (active)
same,Potency,[8],inactive
same,Potency,[9],inactive
CC(=O)[C@]1(O)Cc2c(O)c3c(c(O)c2[C@@H](O[C@H]2C[C@H](N)[C@H](O)[C@H](C)O2)C1)C(=O)c1c(O)cccc1C3=O,Potency,[7],inactive
same,Potency,[8],70.6 µM (active)
same,Potency,[9],79.3 µM (active)
same,Potency,[10],inactive
COc1ccc(/C=C/C(=O)Nc2ccccc2C(=O)O)cc1OC,Potency,[1],inactive
same,Potency,[2],inactive
COc1cc(/C=C/C(=O)N2CCN(CC(=O)N3CCCC3)CC2)cc(OC)c1OC,Potency,[1],inactive
same,Potency,[2],inactive
COc1ccccc1CNCCCCCCNCCCCCCCCNCCCCCCNCc1ccccc1OC,activity,[3],5.14%
same,Potency,[4],0.153 µM (active)
same,activity,[5],-17.7%
same,activity,[6],2.9%
CC1(C)S[C@@H]2[C@H](NC(=O)[C@H](NC(=O)N3CCN(S(C)(=O)=O)C3=O)c3ccccc3)C(=O)N2[C@H]1C(=O)O,Potency,[1],inactive
same,Potency,[2],inactive
CC[C@@H](C)[C@H]1O[C@]2(CC[C@@H]1C)C[C@@H]1C[C@@H](C/C=C(\C)[C@@H](O[C@H]3C[C@H](OC)[C@@H](O[C@H]4C[C@H](OC)[C@@H](O)[C@H](C)O4)[C@H](C)O3)[C@@H](C)/C=C/C=C3\CO[C@@H]4[C@H](O)C(C)=C[C@@H](C(=O)O1)[C@]34O)O2,outcome,[11],inactive
same,Potency,[12],0.0058 µM (active)
CN1CCc2cccc3c2C1Cc1ccc(O)c(O)c1-3 (centres undefined),activity,[3],5.12%
same,"activity change, negative = inhibition",[4],3.98%
same,activity,[5],0.623%
same,activity,[6],3.44%
CN(C)c1nc2c(Br)c(Br)c(Br)c(Br)c2[nH]1,Potency,[1],14.6 µM (active)
same,Potency,[2],10.3 µM (active)
OCC1O[C@H]([S-])[C@H](O)[C@@H](O)[C@@H]1O.[Au+] (some centres undefined),activity,[3],-38.3%
same,Potency,[4],4.85 µM (active)
same,activity,[5],-21.4%
same,activity,[6],-1.84%
N=c1ccn2c(n1)O[C@H]1[C@H](O)[C@@H](CO)O[C@H]12,outcome,[11],inactive
COC(=O)[C@H]1[C@H]2C[C@@H]3c4[nH]c5cc(OC)ccc5c4CCN3C[C@H]2C[C@@H](OC(=O)/C=C/c2cc(OC)c(OC)c(OC)c2)[C@@H]1OC,Potency,[2],inactive
same,Potency,[7],inactive
same,Potency,[8],inactive
same,Potency,[10],inactive
Nc1nc2ccc([N+](=O)[O-])cc2s1,Potency,[1],21.7 µM (active)
same,Potency,[2],19.3 µM (active)
CC1(C)[C@@H](O[C@H]2O[C@H](C(=O)O)[C@@H](O)[C@H](O)[C@H]2O[C@@H]2O[C@H](C(=O)O)[C@@H](O)[C@H](O)[C@H]2O)CC[C@]2(C)[C@H]3C(=O)C=C4[C@@H]5C[C@@](C)(C(=O)O)CC[C@]5(C)CC[C@@]4(C)[C@]3(C)CC[C@@H]12,Potency,[1],inactive
same,Potency,[2],inactive
C#CCN1C(C)=C(C(=O)OC)C(c2cccc([N+](=O)[O-])c2)C(C(=O)OCC)=C1C (centres undefined),Potency,[8],inactive
same,Potency,[9],inactive
same,Potency,[10],6.98 µM (active)
O=C1NCc2c1c1c3ccccc3[nH]c1c1[nH]c3ccccc3c21,activity,[3],-23.6%
same,Potency,[4],17.2 µM (active)
same,activity,[5],-25.9%
same,activity,[6],-28.7%
Fc1ccc(C(OCCCc2cnc[nH]2)c2ccc(F)cc2)cc1,activity,[3],0.59%
same,"activity change, negative = inhibition",[4],7.35%
same,activity,[5],-23.2%
same,activity,[6],-0.346%
O=C1O/C(=C/Br)CCC1c1cccc2ccccc12 (centres undefined),Potency,[8],inactive
same,Potency,[9],inactive
same,Potency,[10],49.4 µM (active)
CC1(C)S[C@@H]2[C@H](NC(=O)[C@H](N)c3ccc(O)cc3)C(=O)N2[C@H]1C(=O)O,Potency,[1],inactive
same,Potency,[2],inactive
